Test results published in the supplement of paper PMC3334620.
The full ranking holds about 33,000 sequences; the median of “E-score (-0.5 to 0.5)” is about -0.016, and the highest 2% start at about 0.32. The sample holds the highest values, similar sequences and a random draw of the others, so the mix is not that of the screen.

What follows are sequences tested against T1, Stp1 (UniProt B3LFK1) (assay: PBM E-score (8-mer binding enrichment) (E-score (-0.5 to 0.5)); higher = stronger / more preferred TF binding). Conditions: protein concentration: 200 nM; construct: GST-full length.
T1 sequence: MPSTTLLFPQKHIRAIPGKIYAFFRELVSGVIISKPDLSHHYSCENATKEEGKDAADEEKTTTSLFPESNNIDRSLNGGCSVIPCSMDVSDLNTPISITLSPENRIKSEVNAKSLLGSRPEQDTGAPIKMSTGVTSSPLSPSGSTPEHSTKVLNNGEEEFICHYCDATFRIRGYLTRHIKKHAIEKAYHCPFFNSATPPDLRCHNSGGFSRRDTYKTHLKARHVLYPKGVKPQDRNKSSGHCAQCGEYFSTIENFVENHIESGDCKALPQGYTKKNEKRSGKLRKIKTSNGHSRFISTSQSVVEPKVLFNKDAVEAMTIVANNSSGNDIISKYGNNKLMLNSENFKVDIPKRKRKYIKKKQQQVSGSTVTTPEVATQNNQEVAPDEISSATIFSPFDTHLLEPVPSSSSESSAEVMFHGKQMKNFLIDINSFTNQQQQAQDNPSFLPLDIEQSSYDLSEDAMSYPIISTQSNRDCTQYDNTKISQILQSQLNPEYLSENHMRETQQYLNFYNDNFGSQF
Protocol: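 Universal 'all 10-mer' protein binding microarrays (Agilent AMADID 015681) probed with GST-tagged S. cerevisiae TFs (full-length or DBD) made by in vitro transcription/translation (PURExpress), about 100-200 nM. Bound TF was detected with fluorescent anti-GST. Each ungapped 8-mer (which stands for itself and its reverse complement) is scored by the PBM enrichment score (E-score), a modified Wilcoxon-Mann-Whitney statistic from -0.5 to +0.5, computed with the Universal PBM Analysis Suite. Scale: above 0.35 generally sequence-specific binding.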

Sequence | PBM E-score
CTTCTAGC | -0.0527
CCGGCACC | 0.254
AAACTGGT | -0.0925
GCCGGCTA | 0.0397
AGGCGATA | 0.0637
AATGCACC | -0.0414
CCCGTTCC | -0.00751
CACCTGCC | 0.055
CGATAGAC | 0.00428
ACCTGATG | -0.102
GGGCGACA | 0.0209
AACGCCGC | 0.47
GCCGCAGA | 0.372
GAAGCATA | -0.00057
CACCTCCG | -0.0858
CCGTTCCA | 0.243
CTGCGCTA | -0.221
ATGTGCGG | 0.213
AACTGCCC | -0.192
ACAGGGCT | -0.0531
CGGCGAAA | 0.354
ATGAGAGG | -0.118
AAGCGCCT | 0.272
AGAGGCAC | 0.366
CAGAGTCG | -0.204
AAGAGCCA | 0.103

Sequence | PBM E-score
CAAGTAAC | 0.0497
GCTCAGCC | -0.123
ATCCGTCA | -0.0596
GTGGCGTA | 0.0488
CTTATGGA | -0.0787
CCGGCATA | -0.183
ATGGCAAA | 0.197
GGGCACTA | 0.23
GCCGTCGC | 0.351
GCAGCGGA | -0.0607
TATGCGGA | 0.207
ATAACCCC | -0.223
ATTCTAAG | 0.126
ACGGTGCC | 0.396
CGCTAGGA | -0.0128
CTGCCGTA | 0.343
AGATCAGG | -0.173
ACGGCCCA | 0.333
ATTGAGGC | 0.146
AAACGGCT | 0.376
TCCAAGCA | 0.0574
ATCGGCAC | 0.297
GCTCTCGA | -0.144
AAGGCCGG | 0.128
GAGGCGTA | 0.278
CCCCGCCC | 0.139

Sequence | PBM E-score
CCGCGTCC | 0.296
CCCGGTTA | -0.0439
AATGGCGC | 0.253
AGCGGCTC | 0.388
AAGGCGCG | 0.4
AACTGCGG | 0.173
ATGCGCCA | 0.0976
AAGGCCGT | 0.358
AAGTGTGC | 0.122
AACGCGGG | 0.184
AACGCGCG | 0.232
CAGTGTCA | 0.0177
AAGCGAGC | 0.0162
AGAATAAC | -0.00738
CCATACGC | 0.0591
CGTGCCCC | 0.0449
GCACGAAC | 0.101
GGCACGGA | 0.376
ACAGGGCA | 0.244
CTTGATAC | 0.113
ACTGCGCT | -0.19
CCGAAATA | 0.0974
ACGCGCAG | -0.103
CGCCGTAC | 0.487
GGGCAAAA | 0.142
GGGCATGA | -0.0369

Sequence | PBM E-score
ACCTTTCG | -0.121
AGTGCCGA | 0.322
AAGAAGCC | 0.232
CGGCATAA | 0.358
CCCCCTGC | -0.346
GCCGCAGC | 0.394
CCCGTTGA | -0.0684
GAAAAGCC | 0.0718
AAGGCTCG | -0.0294
TGCGCGCA | 0.133
ATGAGAAT | 0.146
AGACACAA | 0.154
ATCGCGCC | 0.394
GTTGGGTA | -0.109
CGCGCCGC | 0.483
CCCTGTCG | 0.0867
CCATTAGG | -0.209
CCAACTAG | -0.0642
AACGGGGG | -0.316
CAGCATCA | 0.0143
TGCCGTAA | 0.34
ATCTAGCG | -0.0611
AATCGCTC | -0.292
CGTGCCAC | 0.232
TCGCGACA | -0.0531
CAATGCCC | 0.136

Sequence | PBM E-score
CGCCTCAC | 0.395
CCGCCGGC | 0.165
ACTGGCAT | -0.0932
GACGTGCC | 0.238
CGTATAAC | 0.217
AAGTTATC | -0.0807
ATACGCCG | 0.381
ACGCCTTG | 0.348
CGCCACAG | -0.0135
ACCAACGG | 0.173
CATAAGGC | 0.344
CCGGCGAG | 0.0395
ACGAGGAT | -0.102
AGCGGCTG | 0.0689
TGCCGCCA | 0.229
ACGAGCCG | 0.336
ATGCCTTA | 0.236
AAAGGTAC | -0.00049
GATACGAC | 0.0153
AATGCCAC | 0.293
CGGCGAGC | 0.307
AGACGTCT | -0.219
TCGGCTCA | -0.0668
ATGGTGCG | -0.0219
CGGCGATA | 0.395
ACGTGTCA | -0.0154

Sequence | PBM E-score
AGGCGCAA | 0.279
CGGCGTGC | 0.316
CAGTGGGG | -0.239
GCGCCTAC | 0.35
GAGCCGCC | 0.319
ATCGCTGA | -0.0887
GGGCCTGA | -0.296
CTCGGGGC | -0.163
ATCGGCTA | -0.108
CCGTATGC | 0.331
TAGCCGCA | 0.348
AAGGCAGG | -0.236
ATCCGCGG | 0.13
CAAACGCC | 0.258
AAAAGAAT | 0.322
ACACCGAA | 0.0644
CTTGCGCA | 0.223
CTCGCGGA | -0.0275
ATGACGCC | 0.2
AGGCGTAG | -0.0223
ATACTCAG | 0.06
AGTGAATG | 0.0894
ACCGCTCC | -0.223
ACGTATGC | 0.00677
GCAGAAAC | 0.234
GACCGTAC | -0.0763

Sequence | PBM E-score
AAACCGGG | -0.195
CCGCGGAG | 0.0416
ACACGGAC | 0.217
ATTGCCGC | 0.418
CGGCGCAC | 0.409
AACGGCAC | 0.472
CAGTGCCA | -0.0624
AGCGGCCC | -0.00454
GACTATCC | -0.178
CAAAGCCC | -0.0858
CGCCTTAA | 0.211
AGACCGCC | -0.0258
ACGCGTGC | 0.191
CATGGCGA | -0.0243
AGTCTCCC | -0.272
CTCGGCTA | 0.0804
GGCATCCC | -0.0465
GCACGTGA | 0.135
AAACTGCG | -0.0893
AGTAGTGA | -0.0104
CGAGGCGA | 0.289
